Counter-ions that a name gives are not always drawn. ± gives the standard deviation of the averaged measurements.
Columns and labels:
Experiment in all cases: growth (OD600 after 10 h); higher = more growth (less inhibition)
[1] = test system: E. coli TESEC Alr+ wild-type control; details: compound 0.1 mM; raw OD600 reference: median of DMSO wells 0.241, cell-free background 0.041
Procedure: (§1)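 TESEC Mtb Alr E. coli, or the Alr+ wild-type control, in 384-well plates with Prestwick library compounds at 0.1 mM and 1% DMSO, across arabinose induction levels of 1E3 to 1E7 nM. Growth is read as OD600 after 10 h at 37 °C in triplicate biological replicates.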

E. coli TESEC Mtb Alr [2] = details: compound 0.1 mM
Procedure: as §1

E. coli TESEC Mtb Asd = details: compound 0.1 mM
Procedure: (§2)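 TESEC E. coli strains in which the native enzyme is deleted and replaced by arabinose-inducible Mtb Asd, DapB, CysH or TrpD, each grown in its selective medium. Strains were screened against the Prestwick library at 0.1 mM and 1% DMSO in 384-well format at low and high arabinose induction. Growth is read as OD600 after 10 h in triplicate.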

E. coli TESEC Mtb DapB = details: compound 0.1 mM
Procedure: as §2

E. coli TESEC Mtb Alr [3] = details: compound 0.1 mM; remark: listed apart in the source
Procedure: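 TESEC Mtb Alr E. coli (ΔaraC ΔtolC ΔentC Δalr ΔdadX, arabinose-inducible Mtb Alr) or the Alr+ wild-type control strain, grown in defined M9-fructose medium without D-alanine in 96-well plates with Prestwick library compounds at 0.1 mM and 1% DMSO. Low Alr induction is 0.1 µM arabinose and high induction is 10 mM arabinose.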

[4] = arabinose 1000 nM, raw OD600 reference: median of DMSO wells 0.294, cell-free background 0.041
[5] = arabinose 10000 nM, raw OD600 reference: median of DMSO wells 0.264, cell-free background 0.041
[6] = arabinose 100000 nM, raw OD600 reference: median of DMSO wells 0.201, cell-free background 0.041
[7] = arabinose 1000000 nM, raw OD600 reference: median of DMSO wells 0.193, cell-free background 0.041
[8] = arabinose 10000000 nM, raw OD600 reference: median of DMSO wells 0.146, cell-free background 0.041
[9] = arabinose induction (level): High, raw OD600 reference: median of DMSO wells 0.331, cell-free background 0.041
[10] = arabinose induction (level): Low, raw OD600 reference: median of DMSO wells 0.417, cell-free background 0.041
[11] = arabinose induction (level): High, raw OD600 reference: median of DMSO wells […], cell-free background 0.041
[12] = arabinose induction (level): Low, raw OD600 reference: median of DMSO wells 0.227, cell-free background 0.041
[13] = arabinose 100 nM, raw OD600 reference: median of DMSO wells 0.413, cell-free background 0.052
[14] = arabinose 10000000 nM, raw OD600 reference: median of DMSO wells […], cell-free background 0.052

| Structure (SMILES) | growth [1] | growth (E. coli TESEC Mtb Alr [2]; [4]) | growth (E. coli TESEC Mtb Alr [2]; [5]) | growth (E. coli TESEC Mtb Alr [2]; [6]) | growth (E. coli TESEC Mtb Alr [2]; [7]) | growth (E. coli TESEC Mtb Alr [2]; [8]) | growth (E. coli TESEC Mtb Asd; [9]) | growth (E. coli TESEC Mtb Asd; [10]) | growth (E. coli TESEC Mtb DapB; [11]) | growth (E. coli TESEC Mtb DapB; [12]) | growth (E. coli TESEC Mtb Alr [3]; [13]) | growth (E. coli TESEC Mtb Alr [3]; [14]) |
| --- | --- | --- | --- | --- | --- | --- | --- | --- | --- | --- | --- | --- |
| NS(=O)(=O)c1cc2c(cc1Cl)NCNS2(=O)=O [Hydrochlorothiazide] | 0.245 ± 0.0063 | 0.282 ± 0.019 | 0.255 ± 0.006 | 0.234 ± 0.011 | 0.166 ± 0.0054 | 0.14 ± 0.0039 | 0.367 ± 0.053 | 0.408 ± 0.031 | 0.201 ± 0.013 | 0.244 ± 0.027 | 0.41 ± 0.014 | 0.367 ± 0.019 |
| CCCCC1C(=O)N(c2ccccc2)N(c2ccccc2)C1=O [Phenylbutazone] | 0.17293 ± 0.00015 | 0.224 ± 0.0029 | 0.234 ± 0.023 | 0.124 ± 0.0055 | 0.0869 ± 0.0014 | 0.132 ± 0.0036 | 0.145 ± 0.0034 | 0.261 ± 0.083 | 0.141 ± 0.0096 | 0.152 ± 0.006 | 0.399 ± 0.0095 | 0.283 ± 0.034 |
| CC[N+](C)(CC)CCOC(=O)C1c2ccccc2Oc2ccccc21 [Methantheline bromide] | 0.192 ± 0.0029 | 0.269 ± 0.011 | 0.287 ± 0.0031 | 0.18 ± 0.015 | 0.193 ± 0.025 | 0.135 ± 0.007 | 0.223 ± 0.043 | 0.344 ± 0.044 | 0.173 ± 0.018 | 0.222 ± 0.018 | 0.4172 ± 0.0035 | 0.336 ± 0.013 |
| O=C1c2cccc(O)c2C(=O)c2c(O)cccc21 [1,8-Dihydroxyanthraquinone] | 0.132 ± 0.0039 | 0.15 ± 0.013 | 0.0699 ± 0.015 | 0.138 ± 0.0019 | 0.0486 ± 0.0032 | 0.153 ± 0.0021 | 0.187 ± 0.013 | 0.147 ± 0.0069 | 0.189 ± 0.0068 | 0.255 ± 0.067 | 0.361 ± 0.0048 | 0.218 ± 0.013 |
| C#C[C@]1(OC(C)=O)CC[C@H]2[C@@H]3CCC4=C[C@@H](OC(C)=O)CC[C@@H]4[C@H]3CC[C@@]21C [Ethynodiol diacetate] | 0.174 ± 0.0051 | 0.233 ± 0.016 | 0.215 ± 0.034 | 0.12 ± 0.0032 | 0.0855 ± 0.0055 | 0.161 ± 0.018 | 0.221 ± 0.012 | 0.358 ± 0.039 | 0.161 ± 0.0063 | 0.165 ± 0.011 | 0.384 ± 0.012 | 0.118 ± 0.019 |
| CCN1CCN(c2cc3c(cc2F)c(=O)c(C(=O)O)cn3C2CC2)CC1 [Enrofloxacin] | 0.04133 ± 0.00021 | 0.0446 ± 0.0089 | 0.0393 ± 0.00035 | 0.0406 ± 0.0012 | 0.0391 ± 0.0002 | 0.0419 ± 0.0033 | 0.0465 ± 0.0016 | 0.0466 ± 0.0016 | 0.0496 ± 0.00083 | 0.0487 ± 0.0006 | 0.05387 ± 0.00035 | 0.0522 ± 0.001 |
| C=CCSCC1Nc2cc(Cl)c(S(N)(=O)=O)cc2S(=O)(=O)N1 (stereo unspecified) [Althiazide] | 0.244 ± 0.006 | 0.301 ± 0.019 | 0.2578 ± 0.0023 | 0.219 ± 0.016 | 0.183 ± 0.011 | 0.141 ± 0.0034 | 0.261 ± 0.052 | 0.441 ± 0.019 | 0.209 ± 0.0088 | 0.242 ± 0.018 | 0.383 ± 0.006 | 0.326 ± 0.012 |
| CNC1(C)C2CCC(C2)C1(C)C (stereo unspecified) [Mecamylamine hydrochloride] | 0.242 ± 0.006 | 0.307 ± 0.0084 | 0.293 ± 0.0071 | 0.214 ± 0.034 | 0.185 ± 0.016 | 0.156 ± 0.0054 | 0.266 ± 0.078 | 0.304 ± 0.093 | 0.187 ± 0.018 | 0.238 ± 0.012 | 0.433 ± 0.0029 | 0.312 ± 0.02 |
| Cc1c(C)c2c(c(C)c1O)CCC(C)(C(=O)O)O2 (stereo unspecified) [Trolox] | 0.247 ± 0.0084 | 0.295 ± 0.0077 | 0.255 ± 0.0029 | 0.209 ± 0.031 | 0.1784 ± 0.0016 | 0.143 ± 0.0045 | 0.272 ± 0.097 | 0.32 ± 0.15 | 0.242 ± 0.0084 | 0.222 ± 0.021 | 0.405 ± 0.0096 | 0.316 ± 0.024 |
| CC(C)n1c(/C=C/C(O)CC(O)CC(=O)O)c(-c2ccc(F)cc2)c2ccccc21 (stereo unspecified) [Fluvastatin sodium salt] | 0.165 ± 0.0024 | 0.247 ± 0.017 | 0.192 ± 0.0063 | 0.187 ± 0.015 | 0.0938 ± 0.0088 | 0.157 ± 0.0043 | 0.216 ± 0.066 | 0.32 ± 0.052 | 0.17 ± 0.0096 | 0.199 ± 0.02 | 0.394 ± 0.03 | 0.235 ± 0.0099 |
| COc1cc(NS(=O)(=O)c2ccc(N)cc2)ncn1 [Sulfamonomethoxine] | 0.222 ± 0.0061 | 0.259 ± 0.022 | 0.173 ± 0.0027 | 0.2 ± 0.0044 | 0.1141 ± 0.00026 | 0.1384 ± 0.0013 | 0.345 ± 0.061 | 0.413 ± 0.018 | 0.166 ± 0.026 | 0.19 ± 0.014 | 0.422 ± 0.0097 | 0.331 ± 0.0088 |
| CNCCCC1c2ccccc2C=Cc2ccccc21 [Protriptyline hydrochloride] | 0.177 ± 0.013 | 0.219 ± 0.0041 | 0.256 ± 0.018 | 0.157 ± 0.0029 | 0.12 ± 0.0051 | 0.137 ± 0.0036 | 0.153 ± 0.0035 | 0.263 ± 0.058 | 0.164 ± 0.039 | 0.21 ± 0.011 | 0.402 ± 0.013 | 0.313 ± 0.018 |
| CCOCCn1c(N2CCCN(C)CC2)nc2ccccc21 [Emedastine] | 0.223 ± 0.007 | 0.288 ± 0.0092 | 0.25 ± 0.0071 | 0.211 ± 0.052 | 0.164 ± 0.0048 | 0.135 ± 0.004 | 0.291 ± 0.075 | 0.328 ± 0.058 | 0.205 ± 0.018 | 0.211 ± 0.019 | 0.415 ± 0.012 | 0.337 ± 0.013 |

Source: the supplement of paper PMC9262897, “Low-cost anti-mycobacterial drug discovery using engineered E. coli” (Nature Communications, 2022)
